The list is not random: actives were taken first. Their share in the collection is about 19%.
DT40 TDP1 CPT: DT40-hTDP1 cell growth loss with CPT; chicken DT40 Tdp1-/-;hTDP1 cells + 20 nM CPT, ATP luminescence, 48 h; AID 686979; Potency, µM (titrated, usually from 46.2 µM), most hits filed as inhibitors; 420,000 tested, 12% active; note: nearly all actives have a fitted effect of over 55% in size
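Chicken DT40 Tdp1-/- cells complemented with human TDP1, 400 cells/well, exposed to compounds plus 20 nM camptothecin for at least 48 h at 37 C; viability read as ATP content by CellTiter-Glo luminescence.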
ELG1 repair inh: ELG1-dependent DNA repair inhibition. AID 504467. 330,000 tested, 2.3% active. HEK293T ELG1-luciferase reporter, luminescence, 16 h; DNA damage induced by 5-fluorouridine. Potency, µM (titrated, usually from 46.1 µM), usual class: inhibitors; note: nearly all actives have a fitted effect of over 55% in size
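Overnight (16 hr) co-exposure of 2,000 cells/well to 5-fluorouridine and compound at 37 °C preceded detection. Luciferase was quantified via ONE-Glo luminescence; loss of signal denotes inhibition.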
HT1080-NT tox: kills 2HG-producing HT-1080-NT fibrosarcoma cells. HT-1080-NT fibrosarcoma viability, CellTiter-Glo ATP luminescence, 48 h. Potency, µM (titrated, usually from 46.1 µM), most hits filed as cytotoxic. 360,000 tested, 1.6% active. AID 686970;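 note: NT is the 2HG producing partner of a matched IDH1 knockdown line; nearly all actives have a fitted effect of over 55% in size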
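Luminescent CellTiter-Glo readout after 48 hours of compound exposure at 37 degrees C defined viability of HT-1080-NT cells. Activity was normalized to DMSO wells and cell-free media wells; concentration-response curves were fitted and assigned curve classes.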
HT1080 IDH1KD tx: HT-1080 IDH1 knockdown cell toxicity (counter line); HT-1080 IDH1 knockdown viability, ATP luminescence, 48 h; Potency, µM (titrated, usually from 46.1 µM), hits mostly cytotoxic; 360,000 tested, 2% active; AID 686971
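HT-1080-IDH1KD cells (IDH1 knocked down), 750/well in RPMI with 5% FBS, treated with compound 48 h at 37 degrees C. Viability by CellTiter-Glo luminescence, normalised to DMSO and no-cell wells; concentration-response curves classed.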
IL1B secr inh: inflammasome signaling inhibition, IL-1 beta readout; THP-1 LPS/ATP IL-1B secretion, AlphaLISA, 16 h; stronger effect = lower value; activity change, % at 57.5 µM; 360,000 tested, 4.7% active; AID 743279; in the data active = activity change below about -50%; inconclusive = mostly about -30% to -49%
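Secreted IL-1B measured by AlphaLISA bead assay after 16 h compound exposure of THP-1 cells; compounds (final up to 57.5 uM) added 1 h before LPS (250 ng/mL) and ATP (1.25 mM) stimulation; lower signal means less secretion.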
DT40 TDP1 no CPT: qHTS for Inhibitors of human tyrosyl-DNA phosphodiesterase 1 (TDP1): qHTS in cells in absence of CPT; DT40 Tdp1-/- hTDP1 cells, no CPT, ATP luminescence, 48 h; Potency, µM (doses to about 46.2 µM), usual class: inhibitors; 420,000 tested, 15% active; AID 686978, 2013; note: nearly all actives have a fitted effect of over 55% in size
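Seeded 400 DT40-hTDP1 cells/well (vehicle DMSO, no 20 nM CPT); pinned compounds; ≥48 hr at 37 °C; CellTiter-Glo luminescence as viability measure.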
A number is an active result; - = inactive; ? = inconclusive; . = no result given; [ ] = dose if it differs, or a comment. Unless noted, calls come from the whole dose curve; as a rule, active = well fitted curve in the direction sought with a large enough effect; inconclusive = small, poorly fitted or top-dose-only effect, or another doubt; inactive = no such curve, though single readings can be large; an effect the other way counts as inactive or inconclusive.

SMILES	DT40 TDP1 CPT	ELG1 repair inh	HT1080-NT tox	HT1080 IDH1KD tx	IL1B secr inh	DT40 TDP1 no CPT
CCC(=O)Nc1cc2c3c(c1)CCC(=O)N3CCC2	-	-	-	-	-	-
CCOc1ccc2ccccc2c1C(=O)N1CCN(c2ccccc2)CC1	?	-	?	7.9µM	-	16µM
O=C(Nc1ccc(N2CCN(C(=O)c3ccccc3)CC2)cc1)c1ccc2c(c1)OCCO2	21µM	15µM	-	-	-94	?
COc1ccccc1NS(=O)(=O)c1ccc(C)c(C(=O)N2CCN(c3ccc(O)cc3)CC2)c1	15µM	-	-	-	-	13µM
CC(=O)N[C@@H](Cc1c[nH]c2ccccc12)C(=O)OCC(=O)Nc1ccc2c(c1)OCO2	?	.	-	-	-	?
CCc1ccc(NC(=O)CCn2nc(-c3ccccc3OC)c3c(C)cc(C)nc32)cc1	?	.	.	.	.	21µM
O=C(Nc1ccccc1Br)C1CC(=O)N(c2ccc3c4c(cccc24)CC3)C1 (centres undefined)	23µM	?	?	?	?	21µM
Cc1ccc(/C=C2/Sc3ccc(C(=O)NCCN4CCOCC4)cc3NC2=O)cc1	-	-	-	-	-	?
CN(C(=O)C1CCC(CNS(=O)(=O)c2cccc3cccnc23)CC1)C1CCCCC1 (centres undefined)	?	-	-	-	-	15µM
O=c1c2ccccc2c(C=Nc2ccc(Cl)cn2)c(O)n1-c1cc(Cl)ccc1N1CCOCC1	?	-	-	-	-	1.5µM
CC(C)c1ccc(NC(=O)CCn2c(=O)c3cccn3c3ccccc32)cc1	20.6µM	.	.	.	.	14.6µM
CN1c2ccccc2-c2nc3ccccc3n2C1c1ccccn1 (centres undefined)	16.4µM	-	-	-	-	16.4µM
Cc1ccc(SCc2cc(=O)[nH]c(Nc3nc(C)c4cccc(C)c4n3)n2)cc1	?	-	-	-	-	16µM
COc1cnc(-c2ccccn2)nc1N(C)C	?	?	?	5.8µM	-58	2.9µM
CCN1CCOC(=O)C1CC(=O)Nc1cc(Cl)ccc1OC (centres undefined)	4.6µM	.	.	.	.	2.6µM
O=c1c2c([nH]c3ccccc13)CCCC2	?	-	-	-	-	8.2µM
CCc1cccc(C)c1NC(=O)CCCN1C(=O)CN(C)C1=O	-	-	-	-	-	-
c1ccc2c3c([nH]c2c1)C(C1CCCCC1)N(Cc1ncc[nH]1)CC3 (centres undefined)	?	-	-	-	-87	?
COc1ccccc1/C=N/NC(=O)CNC(=O)c1ccc(S(=O)(=O)N2CCCC2)cc1	-	-	-	-	-	-
Cc1cc(C)c(C(=O)/C=C/c2cccc3ccccc23)c(=O)[nH]1	16µM	15µM	?	?	-85	9.2µM
COc1ccc(C(=O)NCCNc2nc3ccc(C)cc3cc2C#N)cc1OC	-	?	-	-	-	-
O=C(O)c1ccccc1C(c1ccccc1)c1ccccc1O (centres undefined)	-	.	-	-	-	?
COc1ccc(C2C3=C(CC(C)(C)CC3=O)Nc3cc4c(cc32)OCO4)cc1 (centres undefined)	-	-	-	-	-60.0	-
Cc1ccc(CNC(=O)CNC(=O)c2ccc(C(C)(C)C)cc2)n1C	?	-	-[9.24 µM]	-	-	?
Cc1cc2oc(=O)c(CC(=O)NCCCN(C)C)c(C)c2c2occ(C(C)(C)C)c12	?	?	18µM	5.8µM	-98	?
SMILES	DT40 TDP1 CPT	ELG1 repair inh	HT1080-NT tox	HT1080 IDH1KD tx	IL1B secr inh	DT40 TDP1 no CPT
Cc1ccc(Sc2ncccc2[N+](=O)[O-])cc1	-	-	-	-	-	-
COc1cccc(NC(=O)CN(C)C(=O)c2ccc(NC(=O)CC3SC(N4CCCC4)=NC3=O)cc2)c1 (centres undefined)	-	.	-	-	-	-
Cc1ccc(NC(=S)NCCc2c[nH]c3ccccc23)c(C)c1	13µM	?	-	-	-	20.6µM
COc1ccc(Br)cc1C(C[N+](=O)[O-])c1c(N)n(C)c(=O)n(C)c1=O (centres undefined)	3.7µM	-	?	?	-83	3.7µM
CC(C)c1ccc(-c2noc(C3CCCN(C(=O)c4ccc(F)cc4F)C3)n2)cc1 (centres undefined)	?	-	-[9.24 µM]	?	?	21µM
Cc1cc(S(=O)(=O)Nc2ccc(C(=O)NCCN3CCOCC3)cc2)ccc1F	-	.	-	-	-	-
O=C(COc1ccc(Cl)cc1)N(Cc1ccco1)c1ccccn1	-	.	.	.	.	-
Cc1cc(NC(=O)C(C)SCC(=O)N(C)Cc2ccccc2F)no1 (centres undefined)	-	-	-	-	-	-
C=C(C)C(COc1c2occc2cc2ccc(=O)oc12)OC(C)(C)C(O)COc1c2occc2cc2ccc(=O)oc12 (centres undefined)	13µM	?	-	-	-	14.6µM
CCCN1C(=O)c2ccccc2NC1c1ccc(OC)c(COc2ccc([N+](=O)[O-])cc2)c1 (centres undefined)	10µM	.	.	.	.	10µM
Cc1ccc(NC(=O)NCCOCCn2c(=O)oc3ccccc32)cc1F	5.8µM	.	.	.	.	5.8µM
O=C(CN1C(=O)C(=O)N(Cc2ccco2)C1=O)Nc1ccccc1	-	?	-	-	-	-
NC1=NC[C@H](Cc2ccc(O)cc2)N1CCc1cc(C(F)(F)F)cc(C(F)(F)F)c1	?	-	-	-	-	?
COc1cccc(N2CCN(c3ncnc4c3[nH]c3ccc(F)cc34)CC2C)c1 (centres undefined)	1.6µM	?	6.5µM	7.3µM	-112	1.6µM
COc1ccc2cc3cc(C(=O)NCc4ccc(C)cc4)oc3nc2c1	-	.	.	.	.	-
Cc1cccc(C(=O)NCC(=O)N2CCN(S(=O)(=O)c3cc(C)ccc3C)CC2)c1	?	?	-	-	-	?
CCOc1ccccc1C(=O)Nc1ccc(-n2nncc2C(C)(C)C)cc1	20.6µM	?	-	-	-	14.6µM
CN1CCC(=C2c3ccccc3CCc3cccnc32)CC1	-	.	.	.	.	-
COc1ccc2[nH]c(=O)c(CN(C(C)=O)c3cc(C)ccc3C)cc2c1	-	.	-	-	-	-
O=C(Nc1nc2ccccc2s1)C1CCCO1 (centres undefined)	-	?	-	-	-	-
CC(C)n1c(SCC(=O)Nc2ccc3c(c2)OCO3)nc2c1c(=O)n(C)c(=O)n2C	?	-	-	-	-	?
O=C(C1CCC(CNS(=O)(=O)c2cccc3cccnc23)CC1)N1CCCC1 (centres undefined)	-	-	-	-	-	-
